In PubChem BioAssay (EPA / NIEHS) one finds AC50 and outcome data, which are given here for 16 molecules.

By AC50 is commonly meant the midpoint of the concentration-response curve, whichever way the signal moves.

“And” between values parts separate entries of the source, which are not always exact repeats. Equal values may be shown once. Results filed as inconclusive are left out. More than one record can exist for a structure, and the calls need not agree. The source made the active and inactive calls. How the source made its calls, unless noted: active means hit-call score of the fitted dose curve at least 0.9, where 1 is the maximum; inactive means score below 0.9.

A short description of assay [1]: CCTE_Shafer_MEA_acute_cross_correlation_HWHM: CCTE's Neural Acute Assay for Cross Correlation at Half Width at Half Maximum, Shafer Lab (AID 2284026).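 Further: percent change per well from pre-dose baseline in spike cross-correlogram half width; hits are a decrease in cross-correlogram half width relative to DMSO.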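 On outcome: spontaneous network firing of rat primary cortical neurons on multiwell microelectrode arrays.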 Put shortly:
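Percent change in cross-correlogram half width at half maximum, narrower meaning more synchrony, was derived per well from paired 40-min recordings before and during exposure to 0.03-40 uM compound in rat cortical cultures at 37 C.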

A short description of assay [2]: CCTE_Shafer_MEA_acute_synchrony_index: CCTE's Neural Acute Assay for Synchrony, Shafer Lab (AID 2284027).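 Further: network synchrony index of spontaneous spiking in primary rat cortical neurons on MEAs; fitted for loss of signal so actives lower synchrony relative to DMSO.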 Put shortly:
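Plates equilibrated 20 min at 37 C, baseline recorded 40 min, compound (0.03-40 uM) added, then 40 min more recorded. Cells: primary rat cortical neurons, DIV 13 or 15. Per-well synchrony index change analysed in negative direction against DMSO.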

A short description of assay [3]: CCTE_Shafer_MEA_dev_firing_rate_mean: CCTE's Neural Network Formation Assay for Mean Firing Rate, Shafer Lab (AID 2284031).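 On AC50: curve fitted for loss of firing so AC50 reflects decreased mean firing rate.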 Put shortly:
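Steps: seed rat cortical cells (1.5 x 10^5/well) with laminin on PEI-coated MEA; dose day 0; record DIV 5/7/9/12, full media and compound exchange after DIV 5 and 9 recordings; compute well-mean firing rate AUC.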

A short description of assay [4]: CCTE_Shafer_MEA_dev_active_electrodes_number: CCTE's Neural Network Formation Assay for Number of Active Electrodes, Shafer Lab (AID 2284040; active means hit-call score of the fitted dose curve at least 0.9, where 1 is the maximum;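 on AC50: potency for loss of active electrodes versus DMSO so lower counts are hits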). The gist of the method:
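Counts electrodes per well firing at least 5 spikes/min, recorded on days 5, 7, 9 and 12 in rat cortical cultures dosed continuously from plating (treatment refreshed DIV 5, 9). Value is the area under the curve over recordings, fitted downward relative to DMSO.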

Assay [5] is described as follows: CCTE_Shafer_MEA_dev_burst_rate: CCTE's Neural Network Formation Assay for Burst Rate, Shafer Lab (AID 2284042).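 On AC50: potency for loss of burst rate below DMSO control.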 Put shortly: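 Exposure ran continuously over 12 days of network development in rat cortical cultures, with compound refreshed during full media changes on DIV 5 and 9. Single-electrode bursts per recording time, well-mean over active electrodes, trapezoidal AUC across days 5–12, fitted downward relative to DMSO.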

The nature of assay [6]: CCTE_Shafer_MEA_dev_bursting_electrodes_number: CCTE's Neural Network Formation Assay for Number of Bursting Electrodes, Shafer Lab (AID 2284043; active means hit-call score of the fitted dose curve at least 0.9, where 1 is the maximum;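 on AC50: potency is for loss of bursting electrodes relative to DMSO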). Put shortly:
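Counted: electrodes with burst rate ≥1 per 2 min in each well. Cells: primary rat cortex, 1.5 x 10^5/well, on 16-electrode MEA wells. Exposure: DIV 0–12, compound renewed DIV 5 and 9. Recording days 5, 7, 9, 12; AUC vs DMSO baseline.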

Assay [7] is described as follows: CCTE_Shafer_MEA_dev_per_burst_interspike_interval: CCTE's Neural Network Formation Assay for Burst Interspike Interval, Shafer Lab (AID 2284044).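 Further: mean spike spacing inside bursts as AUC over recordings on days 5 7 9 12.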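 On AC50: potency for a decrease of within-burst interspike interval below DMSO level.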 The gist of the method: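 Spontaneous activity of maturing rat cortical networks is recorded on DIV 5, 7, 9 and 12 under chronic compound exposure beginning at plating. Endpoint: burst interspike interval well-mean, collapsed into trapezoidal AUC and fitted in the negative direction relative to DMSO.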

Assay [8] in a line: CCTE_Shafer_MEA_dev_burst_duration_mean: CCTE's Neural Network Formation Assay for Mean Burst Duration, Shafer Lab (AID 2284045).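 On AC50: curve fitted for loss meaning shorter burst duration than DMSO.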 The gist of the method: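 Network-formation assay in primary rat cortical neurons; treatment spans twelve days of development. Mean burst duration per well is integrated by trapezoidal AUC and fitted in the loss-of-signal direction against DMSO baseline.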

Assay [9] in a line: CCTE_Shafer_MEA_dev_interburst_interval_mean: CCTE's Neural Network Formation Assay for Mean Interburst Interval, Shafer Lab (AID 2284046).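 Further: curve fitted for decrease in interburst interval relative to DMSO.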 Put shortly: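 Primary rat cortical neurons on PEI-coated 48-well MEA plates (laminin added with cells at plating) (16 electrodes/well), exposed from plating day 0 with renewal at DIV 5 and 9. Mean inter-burst interval averaged over bursting electrodes, AUC across days 5, 7, 9, 12; DMSO baseline.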

Assay [10] can be described thus: CCTE_Shafer_MEA_dev_inter_network_spike_interval_mean: CCTE's Neural Network Formation Assay for Mean Inter-network Spike Interval, Shafer Lab (AID 2284047).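 On AC50: potency for a decrease in mean inter-network spike interval below DMSO.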 Put shortly: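 Mean time between consecutive network-spike peaks, recorded extracellularly (adaptive spike detection) on DIV 5, 7, 9 and 12, summarized as trapezoidal AUC. Rat cortical cultures on MEAs dosed continuously days 0–12, re-dosed at feeds; loss-of-signal fit relative to DMSO.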

A short description of assay [11]: CCTE_Shafer_MEA_dev_network_spike_number: CCTE's Neural Network Formation Assay for Number of Network Spikes, Shafer Lab (AID 2284048).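 Further: synchronized bursts across electrodes counted on days 5 7 9 12 and integrated as AUC.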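 On AC50: fit as a loss of signal meaning fewer network spikes than DMSO.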 The gist of the method: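 Extracellular recordings from 16-electrode wells track network formation in rat cortical cultures under continuous treatment from plating. The endpoint is network spike number, expressed as AUC across DIV 5–12 relative to DMSO vehicle.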

A short description of assay [12]: CCTE_Shafer_MEA_dev_network_spike_peak: CCTE's Neural Network Formation Assay for Mean Number of Electrodes in Network Spike, Shafer Lab (AID 2284049).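 On AC50: fitted for loss of signal meaning fewer electrodes in network spikes than DMSO.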 Put shortly:
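Continuous 12-day exposure of rat cortical cultures, starting at plating, on MEA plates. Endpoint: electrodes participating in network-spike peaks, AUC across DIV 5–12, DMSO as negative control.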

In assay [13] the target is Estrogen receptor (Homo sapiens) (UniProt P03372). Put plainly: CCTE_Deisenroth_AIME_384WELL_LUC_Active: CCTE's 384-well Estrogen Receptor Transactivation Assay with AIME metabolic competence (ERTA luciferase; metabolism positive), Deisenroth Lab (AID 2284030; active means hit-call score of the fitted dose curve at least 0.9, where 1 is the maximum). Put shortly: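 Estrogenic luciferase signal in VM7Luc4E2 cells is measured at 24 hour, after chemicals have been preconditioned 2 hours with PB/BNF-induced rat hepatic S9 in alginate. Gain of signal is fitted relative to 17beta-estradiol, across 0.002 - 200 uM.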
Chain of Estrogen receptor (Homo sapiens) (P03372 whole entry, looked up): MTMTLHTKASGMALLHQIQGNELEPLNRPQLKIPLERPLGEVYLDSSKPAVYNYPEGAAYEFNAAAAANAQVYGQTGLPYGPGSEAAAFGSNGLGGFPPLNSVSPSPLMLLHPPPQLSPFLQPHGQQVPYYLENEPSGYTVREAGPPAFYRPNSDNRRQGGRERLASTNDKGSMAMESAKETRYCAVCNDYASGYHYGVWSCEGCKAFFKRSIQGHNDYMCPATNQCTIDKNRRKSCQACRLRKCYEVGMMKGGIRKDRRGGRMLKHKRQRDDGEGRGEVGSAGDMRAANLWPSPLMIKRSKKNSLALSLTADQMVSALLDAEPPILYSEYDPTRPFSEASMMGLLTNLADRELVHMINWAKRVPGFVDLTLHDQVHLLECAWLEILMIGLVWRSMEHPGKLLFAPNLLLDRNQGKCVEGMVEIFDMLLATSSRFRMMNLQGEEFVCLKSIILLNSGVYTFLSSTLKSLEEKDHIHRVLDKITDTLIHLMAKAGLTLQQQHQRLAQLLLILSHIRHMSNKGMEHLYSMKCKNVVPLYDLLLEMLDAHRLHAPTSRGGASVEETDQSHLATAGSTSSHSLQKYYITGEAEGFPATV

Assay [14] shares this target. Put plainly: CCTE_Deisenroth_AIME_384WELL_LUC_Inactive: CCTE's 384-well Estrogen Receptor Transactivation Assay without AIME metabolic competence (ERTA luciferase; metabolism negative), Deisenroth Lab (AID 2284038; active means hit-call score of the fitted dose curve at least 0.9, where 1 is the maximum;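 further: VM7Luc4E2 breast cells given medium preincubated 2 h with S9-free microspheres; hits raise estrogen receptor luciferase signal so potencies reflect agonists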). Put shortly: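 VM7Luc4E2 ER transactivation, luciferase bioluminescence after 24 h, using medium pre-incubated 2 h with S9-free alginate microspheres. Concentrations 0.002–200 uM; gain of signal fitted relative to 17beta-estradiol.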

The target is the same in assay [15]. Put plainly: CCTE_Deisenroth_AIME_384WELL_LUC_Shift: CCTE's 384-well Estrogen Receptor Transactivation Assay with AIME metabolic competence data shift (ERTA luciferase; difference in metabolism positive and negative), Deisenroth Lab (AID 2284041).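 Further: shift is response with S9 minus without S9 so positive means metabolism raised ER signal.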 The gist of the method: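 Here, parent compounds undergo 2 h phase I metabolism by PB/BNF-induced rat S9 before 24 h transactivation in VM7Luc4E2 cells; the curve models S9-positive minus S9-negative response over a 10-point series.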

A short description of assay [16]: CCTE_Deisenroth_AIME_384WELL_CTox_Inactive: Cytotoxicity Assessment (CTOX) in CCTE's 384-well Estrogen Receptor Transactivation Assay without AIME metabolic competence (metabolism negative), Deisenroth Lab (AID 2284039; active means hit-call score of the fitted dose curve at least 0.9, where 1 is the maximum;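 further: cell viability via live-cell protease substrate cleaved to fluorescent probe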). Put shortly: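 Fluorescent protease-substrate viability readout after 24 h exposure of VM7Luc4E2 cells to conditioned medium. Chemicals (0.002–200 uM) first sat 2 h over alginate-water beads, no S9. Data fitted bidirectionally, loss of signal meaning viability loss.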

The target in assay [17] is Estrogen receptor (Homo sapiens) (UniProt P03372). Put plainly: CCTE_Deisenroth_AIME_96WELL_LUC_Inactive: CCTE's 96-well Estrogen Receptor Transactivation Assay without AIME metabolic competence (ERTA luciferase; metabolism negative), Deisenroth Lab (AID 2284025; active means hit-call score of the fitted dose curve at least 0.9, where 1 is the maximum). The gist of the method: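 Metabolism-negative arm: chemicals (0.002–200 uM, 10 points) incubated 2 h with alginate-water microspheres, then medium moved onto VM7Luc4E2 cells for 24 h luciferase read-out. Positive direction vs 17beta-estradiol; n≥4 experiments.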

As for `CO/C=C(/C(=O)OC)c1ccccc1COc1cccc(C(F)(F)F)n1`, the AC50 was 5.05 µM (active) in assay [1]; 5.76 µM (active) in [2]; 272 nM (active) and 453 nM (active) in assay [3]; 229 nM (active) and 493 nM (active) in assay [4]; 280 nM (active) and 327 nM (active) in [5]; 203 nM (active) and 323 nM (active) in assay [6]. The AC50 was 594 nM (active) and 761 nM (active) in assay [7]; 231 nM (active) and 490 nM (active) in assay [8]; 534 nM (active) and 582 nM (active) in assay [9]; 364 nM (active) and 752 nM (active) in assay [10]; 179 nM (active) and 398 nM (active) in assay [11]; 212 nM (active) and 741 nM (active) in assay [12].

Turning to `C=CC(N)=O`, the molecule was classed as inactive in assay [1], in assay [2], in assay [3], in [4], in assay [5] and in [6]. In addition, the molecule was called inactive in assay [7], in assay [8], in assay [9], in [10], in assay [11] and in assay [12].

Turning to `COS(=O)(=O)OC`, the molecule was called inactive in assay [1], in assay [2], in [13], in assay [14] and in [15].

Regarding `O=C(N[C@H]1CN2CCC1CC2)c1cc2ccoc2cn1`, the result in assay [1], in assay [2], in assay [13], in assay [14], in assay [16] and in assay [15] was inactive.

As to `CCCCCCCCOC(=O)c1ccccc1C(=O)OCCCCCCCC`, the AC50 in assay [17] was 2.22 µM (active).

Turning to `Cc1ccc(O)c(C)c1`, the result in assay [13], in [14] and in [15] was inactive.

As to `Cc1cc(-c2ccc(N)c(C)c2)ccc1N`, the AC50 in [13] is 11.9 µM (active); in assay [14], 15.2 µM (active). Also, the molecule was classed as inactive in assay [16] and in assay [15].

On to `CCCCCCOC(=O)c1ccccc1C(=O)OCCCCCC`, for which the call in assay [13], in [14] and in [15] was inactive.

As for `C=CC(=O)NCNC(=O)C=C`, the result in [13], in [14] and in assay [15] was inactive. Moreover, in assay [16], the AC50 is 19.8 µM (active).

As to `C[C@]12CCC(=O)C=C1CC[C@@H]1[C@@H]2CC[C@@]2(C)[C@H]1CC[C@]2(C)O`, the AC50 was 1.8 µM (active) in assay [13], 1.63 µM (active) in [14] and 5.67 µM (active) in [15].

As to `Clc1ccc(Cl)cc1`, the molecule was classed as inactive in assay [13], in [14], in assay [16] and in assay [15].

Turning to `NS(=O)(=O)C(F)(F)C(F)(F)C(F)(F)C(F)(F)C(F)(F)C(F)(F)C(F)(F)C(F)(F)F`, the molecule was called inactive in assay [3], in [4], in [5], in assay [7], in assay [8] and in assay [9]. The molecule was called inactive in assay [10], in assay [11] and in [12]. Besides, the AC50 in [4] is 6.65 µM (active); in assay [6] it was 4.13 µM (active) and 1.93 µM (active); in assay [12], 26.7 µM (active).

For the molecule `C1CC2OC2CC1C1CO1` (configuration not stated), the call in assay [13], in assay [14], in [16] and in assay [15] was inactive.

Take `CCOP(=S)(OCC)SCSC(C)(C)C`: the AC50 in assay [3] is 23.4 µM (active); in [4], 18.2 µM (active) and 16.1 µM (active); in assay [5] it was 23.2 µM (active); in assay [6], 23.1 µM (active) and 16.5 µM (active); in assay [7] it was 17.4 µM (active); in assay [8] it was 23.5 µM (active). Also, the AC50 in [9] is 23 µM (active) and 28.4 µM (active); in [11] it was 18.9 µM (active); in assay [12], 23.1 µM (active) and 13.9 µM (active). Further, the outcome in [3], in assay [5], in [7], in assay [8], in [10] and in assay [11] was inactive.

Turning to `Cc1ccccc1CO[C@@H]1C[C@@]2(C(C)C)CC[C@]1(C)O2`, the molecule was classed as inactive in assay [16].

Turning to `Nn1cnnc1`, the result in assay [13] and in assay [14] was inactive. For the same molecule, the AC50 in [15] is 72.4 µM (active).
